{"source": "PubChem BioAssay AID1460", "about": "(National Center for Advancing Translational Sciences (NCATS), 2008)", "note": "Several values for one entry are separate records, joined by “and”; a condition that tells them apart may be missing. Equal values may be shown once. Screen size: about 270,000 compounds; about 5,800 (2.1%) were called active. Roughly 16% stayed inconclusive and do not appear here. The entries come from a sample that favours actives as a whole. Unmarked numbers belong to inactive results. Calls follow the shape of the dose curve; as a rule, active = well fitted inhibition curve with a large enough effect; inconclusive = small, poorly fitted or top-dose-only effect; inactive = flat fitted curve, though single readings scatter. % is scaled to controls: 0 for no effect and ±100 for the full control effect; potency is read from the fitted curve at half-maximal effect.", "data": [{"biological_target": "Microtubule-associated protein tau (Homo sapiens) (UniProt P10636)", "sequence (P10636 561-689 P618L limits assumed)": "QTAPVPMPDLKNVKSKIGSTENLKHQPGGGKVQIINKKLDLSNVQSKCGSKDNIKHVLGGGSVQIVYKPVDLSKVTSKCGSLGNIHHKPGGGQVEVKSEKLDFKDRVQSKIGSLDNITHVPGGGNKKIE", "experiment": "qHTS for Inhibitors of Tau Fibril Formation, Thioflavin T Binding; also: nearly all actives have a fitted effect of over 55% in size", "conditions": "recombinant tau K18 P301L, heparin-induced fibrillization, ThT fluorescence; series mostly up to 57.4 µM; activity, negative = inhibition: at the top concentration", "procedure,_shortened": "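ThT emission at 510 nm, taken 1 hr after adding 30 uM dye, quantifies aggregates formed when 20 uM heparin acts on human tau K18 P301L for 6 hr at 37 C.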", "units": {"activity, negative = inhibition": "%"}, "values": [{"smiles": "CC(C)(C)c1ccc(C(=O)NCC(c2ccco2)S(=O)(=O)c2ccc(F)cc2)cc1", "note": "(stereo unspecified)", "activity, negative = inhibition": -13.2}, {"smiles": "C[N+](C)(CCCCCC[N+](C)(C)CCCN1C(=O)c2cccc3cccc(c23)C1=O)CCCN1C(=O)c2cccc3cccc(c23)C1=O", "activity, negative = inhibition": 3.91}, {"smiles": "Cc1ccc(N(C)C(=O)C2CCN(S(=O)(=O)c3ccc4c(c3)CCCN4C(=O)C3CCC3)CC2)cc1", "activity, negative = inhibition": -6.98}, {"smiles": "Nc1nnnn1CC(=O)N/N=C/c1ccc(-c2cccc(Cl)c2)o1", "activity, negative = inhibition": 3.14}, {"smiles": "COc1ccc(NS(=O)(=O)c2cc3c(cc2C)N(C(C)=O)CCO3)cc1", "activity, negative = inhibition": -6.28}, {"smiles": "Cc1ccc(Nc2c(-c3ccc(C)s3)nc3ccccn23)cc1", "activity, negative = inhibition": -17.4}, {"smiles": "Cc1c(CCNC(=O)c2ccc(C(F)(F)F)cc2)sc2nc(-c3ccc(F)cc3)nn12", "activity, negative = inhibition": 2.81}, {"smiles": "C/C(CC1CC(C)(C)OC1=O)=N/Nc1nc(-c2ccccc2)cs1", "note": "(stereo unspecified)", "Potency": "25.1 µM (active)"}, {"smiles": "COCCOC(=O)c1sc(=S)n(CCOC)c1N", "Potency": "28.2 µM (active)"}, {"smiles": "CC1=C/C(=N\\S(=O)(=O)c2ccccc2)C(C(C)C)=CC1=O", "activity, negative = inhibition": 0.736}, {"smiles": "O=c1[nH]n(-c2ccc([N+](=O)[O-])cc2)c(=O)c2ccccc12", "activity, negative = inhibition": -17.7}, {"smiles": "COc1cc(NC(=O)c2noc3c2CSc2ccccc2-3)cc(OC)c1OC", "activity, negative = inhibition": -11.9}, {"smiles": "CC1CCCCN1CCCNC(=O)Cn1ncc2c([nH]c3ccccc32)c1=O", "note": "(stereo unspecified)", "activity, negative = inhibition": -18.3}, {"smiles": "Cc1ccc(CN2CCC(CNC(=O)c3cnn(-c4ccccc4Cl)c3C3CCN(C(=O)OC(C)(C)C)CC3)CC2)cc1", "activity, negative = inhibition": -12.4}, {"smiles": "Cc1ccc2nc(COc3cccc(NC(=O)c4cccc(Cl)c4)c3)cc(=O)n2c1", "activity, negative = inhibition": -0.872}, {"smiles": "Cc1cc(C(=O)COC(=O)C2CC2)c(C)n1-c1ccc(F)cc1", "activity, negative = inhibition": -7.67}, {"smiles": "CC(=O)Nc1ccc(NC(=O)c2sc3nc4c(c(-c5ccc(C)cc5)c3c2N)CCC4)cc1", "activity, negative = inhibition": -8.97}, {"smiles": "Cc1nc(N2CCOCC2)nc2c1CCCC2", "activity, negative = inhibition": -16.3}, {"smiles": "CCOC(=O)Nc1ccccc1N1C(=O)c2ccccc2C1=O", "activity, negative = inhibition": -1.89}, {"smiles": "CC1=CC(C)(C)N(C(=O)CSc2nnc(-c3ccccc3)o2)c2ccc(C)cc21", "activity, negative = inhibition": -11.5}, {"smiles": "C=CC[n+]1c(-c2ccc(C)cc2)csc1NNC(=O)Nc1ccccc1", "Potency": "15.8 µM (active)"}, {"smiles": "O=S(=O)(c1ccc(Br)cc1)c1nnn2c1nc(N1CCOCC1)c1sccc12", "activity, negative = inhibition": -10.4}, {"smiles": "COc1ccc(C)cc1N(C)C(=O)c1c(C)oc2ncnc(N3CCOCC3)c12", "activity, negative = inhibition": -4.51}, {"smiles": "Cc1ccc(C(=O)Cn2cc([N+](=O)[O-])nc2C)cc1", "activity, negative = inhibition": -1.76}, {"smiles": "CC(Nc1ccc(-c2nc(-c3ccco3)no2)cc1[N+](=O)[O-])c1ccccc1", "note": "(stereo unspecified)", "activity, negative = inhibition": -14.2}, {"smiles": "COc1ccc(-c2cc(C3CCN(c4ncccc4[N+](=O)[O-])CC3)[nH]n2)cc1", "Potency": "8.91 µM (active)"}, {"smiles": "O=C(NCCCc1ccccc1)c1ccc2c(c1)sc1nc(-c3ccc(F)cc3)cn12", "activity, negative = inhibition": -2.4}, {"smiles": "Cc1ccc(Cl)cc1NC(=O)CSc1nc2ccccc2nc1Cc1ccccc1", "activity, negative = inhibition": 6.27}, {"smiles": "CCS(=O)(=O)N1CCc2cc(C(=O)NCc3ccc(OC)cc3)ccc21", "activity, negative = inhibition": -4.87}, {"smiles": "O=C(Cn1c[n+](CC(=O)c2ccc([N+](=O)[O-])cc2)cn1)c1ccc([N+](=O)[O-])cc1", "Potency": "12.6 µM (active) and 20 µM (active)"}, {"smiles": "Cc1ccc(CNC(=O)CCC(=O)N2Cc3ccccc3Oc3ncccc32)cc1", "activity, negative = inhibition": 10.7}, {"smiles": "Cc1cc(Nc2ccccc2)nc(N)n1", "activity, negative = inhibition": 0.943}, {"smiles": "COc1ccc2cc1Oc1ccc(cc1)C[C@H]1c3cc(c(OC)cc3CCN1C)Oc1c(O)c(OC)cc3c1[C@H](C2)N(C)CC3", "activity, negative = inhibition": 9.57}, {"smiles": "COc1ccccc1OCCNc1cc(N2CCOCC2)ccc1[N+](=O)[O-]", "Potency": "14.1 µM (active)"}, {"smiles": "COc1cccc2sc(NNC(=O)c3nc4ccccc4s3)nc12", "Potency": "7.94 µM (active)"}, {"smiles": "OCCC1CN(Cc2cccc(OC3CCCC3)c2)CCN1Cc1ccsc1", "note": "(stereo unspecified)", "activity, negative = inhibition": -12.6}, {"smiles": "CC(c1ccco1)N(C(=O)COc1ccccc1[N+](=O)[O-])c1ccccn1", "note": "(stereo unspecified)", "activity, negative = inhibition": -4.05}, {"smiles": "Cc1cc(OC(C)C(=O)Nc2sc3c(c2C(N)=O)CCCC3)ccc1Cl", "note": "(stereo unspecified)", "activity, negative = inhibition": -10.9}, {"smiles": "Fc1ccc(/C=N/Nc2nc(-c3cccnc3)nc3ccccc23)cc1", "activity, negative = inhibition": -19.8}, {"smiles": "COc1ccc2c(c1OC)C(=O)OC2c1c(O)nc(SC)n(-c2ccccc2)c1=O", "note": "(stereo unspecified)", "activity, negative = inhibition": -12.8}, {"smiles": "O=C1c2ccccc2C2=Nc3ccccc3SC(c3ccccc3F)C12", "note": "(stereo unspecified)", "Potency": "7.94 µM (active)"}, {"smiles": "OCC(CO)(CO)NCc1ccc(-c2ccccc2)cc1", "activity, negative = inhibition": -2.17}, {"smiles": "O=c1[nH]c2c(c(=O)n1Cc1ccccc1)CCC2", "activity, negative = inhibition": -1.52}, {"smiles": "O=C(NC1CC(=O)N(c2ccccc2)C1)c1ccco1", "note": "(stereo unspecified)", "activity, negative = inhibition": 4.55}, {"smiles": "O=[N+]([O-])c1ccc(N2CCN(S(=O)(=O)c3ccc4ccccc4c3)CC2)cc1NCc1ccco1", "activity, negative = inhibition": -9.48}, {"smiles": "CC1CCCN(S(=O)(=O)c2ccc3[nH]c(=O)cc(C(=O)NCCc4ccc(Cl)cc4)c3c2)C1", "note": "(stereo unspecified)", "activity, negative = inhibition": 6.2}, {"smiles": "Cc1ccc(-n2c(C)cc(/C=N/Nc3ccc([N+](=O)[O-])cn3)c2C)c(C)c1", "Potency": "3.98 µM (active)"}, {"smiles": "COCCN(CCOC)C(=S)Nc1ccccc1Cl", "activity, negative = inhibition": 1.33}, {"smiles": "Fc1ccccc1Oc1ncnc2c1oc1ccccc12", "activity, negative = inhibition": 0.723}, {"smiles": "Cc1ccc(NN=Nc2nc3c([nH]2)c(=O)n(C)c(=O)n3C)cc1", "Potency": "28.2 µM (active)"}, {"smiles": "CCOc1ccc(N=C2SC(C(=O)O)CC(=O)N2C)cc1", "note": "(stereo unspecified)", "activity, negative = inhibition": 8.58}, {"smiles": "O=C(Cn1ncn2nc(-c3cccs3)cc2c1=O)NCc1cccc(Br)c1", "activity, negative = inhibition": -5.56}, {"smiles": "COc1cc(/C=C(\\C#N)c2nc3c(s2)CC(C)CC3)ccc1O", "note": "(stereo unspecified)", "Potency": "12.6 µM (active)"}, {"smiles": "O=C(Nc1ccon1)c1sc2ccccc2c1Cl", "activity, negative = inhibition": -23.4}, {"smiles": "Cc1cc(Oc2ccccc2)nc(N2CCOCC2)n1", "activity, negative = inhibition": -5.46}, {"smiles": "COc1ccc(CNC(=O)C(C)n2nc(C)c3c(C)n(-c4ccccc4)nc3c2=O)c(OC)c1", "note": "(stereo unspecified)", "activity, negative = inhibition": 13.1}, {"smiles": "CCOC(=O)c1ccc(NC(=O)Cn2cc(S(=O)(=O)Cc3ccccc3F)c3ccccc32)cc1", "activity, negative = inhibition": 1.94}, {"smiles": "O=C(CCc1cn(Cc2ccc(F)cc2)c2ccccc12)NC1CCCCC1", "activity, negative = inhibition": -4.41}, {"smiles": "COC(=O)c1[nH]c2ccc(Br)cc2c1NC(=O)Oc1ccccc1", "Potency": "15.8 µM (active)"}, {"smiles": "COc1ccc(CNC(=O)CSc2n[nH]c(-c3ccc(F)cc3)n2)cc1", "activity, negative = inhibition": -4.28}, {"smiles": "CC(CNC(=O)c1nnc(Cc2cccc(F)c2)o1)c1ccccc1", "note": "(stereo unspecified)", "activity, negative = inhibition": 6.43}]}]}
